{"source": "PubChem BioAssay AID1347048", "about": "(National Center for Advancing Translational Sciences (NCATS), 2019)", "note": "Screen size: about 76,000 compounds; about 1,200 (1.6%) were called active. Not shown: some 4% with an inconclusive outcome. The call rests on the fitted dose curve. The list comes from a sample in which actives are over-represented; it also holds similar structures and randomly drawn compounds. On the % scale 0 is the no-effect control and ±100 the full control effect; potency means the concentration at half of the fitted maximal effect.", "data": [{"target": "Atrial natriuretic peptide receptor 1 (Homo sapiens) (UniProt P16066)", "sequence (P16066 whole entry, looked up)": "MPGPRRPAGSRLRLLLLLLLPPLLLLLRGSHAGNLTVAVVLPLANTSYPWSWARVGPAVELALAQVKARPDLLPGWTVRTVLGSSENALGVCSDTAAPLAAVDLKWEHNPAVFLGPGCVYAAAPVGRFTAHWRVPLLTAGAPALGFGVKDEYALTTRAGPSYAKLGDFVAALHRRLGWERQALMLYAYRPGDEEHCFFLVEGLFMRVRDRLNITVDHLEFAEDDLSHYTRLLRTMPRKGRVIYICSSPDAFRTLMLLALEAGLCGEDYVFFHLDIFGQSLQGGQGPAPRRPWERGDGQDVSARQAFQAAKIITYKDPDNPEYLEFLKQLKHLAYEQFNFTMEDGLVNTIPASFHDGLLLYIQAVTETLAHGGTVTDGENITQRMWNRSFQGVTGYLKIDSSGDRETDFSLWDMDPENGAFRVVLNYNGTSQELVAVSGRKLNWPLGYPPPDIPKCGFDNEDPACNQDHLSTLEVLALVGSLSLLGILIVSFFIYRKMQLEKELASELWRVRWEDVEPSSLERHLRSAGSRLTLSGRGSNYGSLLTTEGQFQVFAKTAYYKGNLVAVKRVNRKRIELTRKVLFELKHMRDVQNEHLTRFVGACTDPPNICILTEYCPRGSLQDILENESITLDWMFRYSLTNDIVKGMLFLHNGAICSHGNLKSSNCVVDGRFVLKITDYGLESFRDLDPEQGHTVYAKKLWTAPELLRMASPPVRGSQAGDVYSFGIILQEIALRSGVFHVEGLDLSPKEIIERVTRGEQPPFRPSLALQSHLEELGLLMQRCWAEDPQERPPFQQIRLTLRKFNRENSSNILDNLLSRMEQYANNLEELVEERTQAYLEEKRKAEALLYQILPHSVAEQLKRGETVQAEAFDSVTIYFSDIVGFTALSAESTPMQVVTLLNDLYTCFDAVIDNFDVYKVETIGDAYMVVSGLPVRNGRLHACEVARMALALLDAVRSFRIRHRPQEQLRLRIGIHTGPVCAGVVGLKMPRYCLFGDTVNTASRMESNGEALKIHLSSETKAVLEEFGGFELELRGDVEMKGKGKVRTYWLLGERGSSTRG", "assay": "Natriuretic polypeptide receptor (hNpr1) antagonism - Primary qHTS; further: nearly all actives have a fitted effect of over 60% in size", "details": "HEK293 hNpr1 GloSensor cGMP, ANP-stimulated luminescence; series mostly up to 46.3 µM; activity change, negative = inhibition: at the top concentration", "outline": "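HEK293 cells stably expressing human Npr1 and cGMP GloSensor pGS-40F, loaded 2 h with 2% GloSensor reagent, given compound 30 min at room temperature. Luminescence read before and 20 min after 0.1 nM hNppA.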", "values": [{"smiles": "COc1ccc(Cl)cc1-c1ccc2c(c1)C(=O)N1CCN(C(C)=O)C[C@@H]1C(=O)N2", "activity change, negative = inhibition": "-0.72% [at 70.6 µM] (inactive)"}, {"smiles": "Cc1cnc(CC2CCN(C(=O)c3cccc4[nH]ccc34)CC2)n1CC1CC1", "activity change, negative = inhibition": "-1.32% (inactive)"}, {"smiles": "Cc1nc(CCNS(=O)(=O)c2ccc(Cl)cc2)no1", "activity change, negative = inhibition": "0% (inactive)"}, {"smiles": "O=C(c1cccnc1)N1CCC(Cc2nc(C3CCOCC3)no2)CC1", "activity change, negative = inhibition": "-27.1% (inactive)"}, {"smiles": "Cc1cccc(CN2CCCCCCNC(=O)[C@@H]3CCC[C@@H]32)c1", "activity change, negative = inhibition": "-14% (inactive)"}, {"smiles": "COc1ccccc1Nc1ncc2c(n1)CN(C(=O)COc1ccccc1)CCN2", "activity change, negative = inhibition": "-1.75% [at 70.6 µM] (inactive)"}, {"smiles": "Cc1nc(-c2cn(C3CCCN(C(=O)c4cc(F)ccc4F)C3)nn2)no1", "note": "(stereo not given)", "activity change, negative = inhibition": "0% (inactive)"}, {"smiles": "Cc1ccoc1C(=O)N1CCC(C2CCN(Cc3cccc(F)c3F)CC2)C1", "note": "(stereo not given)", "activity change, negative = inhibition": "-16% (inactive)"}, {"smiles": "CCOc1cccc(-c2nnc(CCC(=O)NCCC(C)C)c(=O)[nH]2)c1", "activity change, negative = inhibition": "-3.78% (inactive)"}, {"smiles": "CC(=O)N(C1CC1)C1CCOC2(CCN(C(=O)C3(c4ccccc4)CC3)CC2)C1", "note": "(stereo not given)", "activity change, negative = inhibition": "4.52% (inactive)"}, {"smiles": "O=C(C1CC1)N1CCC2(CC1)C(=O)NCN2Cc1ccc(Cl)cc1", "activity change, negative = inhibition": "6.52% (inactive)"}, {"smiles": "O=C(Cc1ccc(F)cc1)N1CCCC(c2nn(-c3ccc(Cl)cc3)c(=O)[nH]2)C1", "note": "(stereo not given)", "activity change, negative = inhibition": "8.11% (inactive)"}, {"smiles": "O=C(C1CCCC1)N1CCC2(CCCCO2)CC1", "activity change, negative = inhibition": "3.39% (inactive)"}, {"smiles": "COc1ccc(C)cc1NC(=O)Cn1nc2n(c1=O)CCCC2", "activity change, negative = inhibition": "-1.49% (inactive)"}, {"smiles": "Cc1cccc(C(=O)N2CCC(Oc3ccc(-c4noc(C(C)C)n4)cc3)C2)c1", "note": "(stereo not given)", "Potency": "11.2 µM (active)"}, {"smiles": "CC(C)CCN1CCC2(CC1)C(=O)NCN2Cc1ccc(Cl)cc1", "activity change, negative = inhibition": "12.2% (inactive)"}, {"smiles": "COc1ccc(CN2CCN(c3noc(C(C)C)n3)CC2CCO)cc1C", "note": "(stereo not given)", "activity change, negative = inhibition": "-1.23% (inactive)"}, {"smiles": "CC(C)(Oc1nn(CC2CCOCC2)c2ccccc12)C(=O)NCc1ccccc1", "activity change, negative = inhibition": "-5.28% [at 70.6 µM] (inactive)"}, {"smiles": "CN(Cc1ccccc1)C(=O)C1(C)CCCc2cnc(Nc3cccnc3)nc21", "note": "(stereo not given)", "activity change, negative = inhibition": "-21.7% [at 70.6 µM] (inactive)"}, {"smiles": "CCNc1cc(N2CCC(CCC(=O)Nc3ccc(C)cc3C)CC2)ncn1", "activity change, negative = inhibition": "5.36% (inactive)"}, {"smiles": "CN1CCN(Cc2ccc(Nc3ncc(-c4cccnc4)c4c3OCC4)cc2)CC1", "activity change, negative = inhibition": "-0.125% [at 70.6 µM] (inactive)"}, {"smiles": "O=C(Nc1ccc(-c2nnc3n2CCCC3)cc1)c1ccsc1", "activity change, negative = inhibition": "-1.56% (inactive)"}, {"smiles": "O=C(c1cccc(F)c1)N1CCOC[C@H](Oc2ccc(C(F)(F)F)cc2)C1", "Potency": "28.2 µM (active)"}, {"smiles": "CC1(COCC2CC2)COc2ccc(C(=O)NCc3cccnc3)cc2N1", "note": "(stereo not given)", "activity change, negative = inhibition": "-4.53% [at 70.6 µM] (inactive)"}, {"smiles": "CCNC(=O)C1C(c2cccc(NC(=O)c3cccc(C)c3)c2)OC(=O)N1Cc1cccc(Cl)c1", "note": "(stereo not given)", "activity change, negative = inhibition": "-20.7% (inactive)"}, {"smiles": "CN(C)Cc1cn2c(=O)n(C)cc(-c3cccc(OCc4ccccc4)c3)c2n1", "activity change, negative = inhibition": "-2.84% [at 70.6 µM] (inactive)"}, {"smiles": "O=C(NCC1CC1)c1nc2c(o1)CCN(CCc1ccccc1)CC2", "activity change, negative = inhibition": "-0.0689% [at 70.6 µM] (inactive)"}, {"smiles": "O=C(Nc1ccccc1)O[C@@H]1CO[C@H]2[C@@H]1OC[C@@H]2NS(=O)(=O)c1cccc2cccnc12", "activity change, negative = inhibition": "-9.3% (inactive)"}, {"smiles": "CC1(C(=O)NCC2CCCO2)CCCc2cnc(Nc3ccccc3)nc21", "note": "(stereo not given)", "activity change, negative = inhibition": "7.26% [at 70.6 µM] (inactive)"}, {"smiles": "O=C(NC(C(=O)N1CCCCC1)C1CCN(C(=O)c2ccc(Cl)cc2)CC1)c1ccccc1", "note": "(stereo not given)", "activity change, negative = inhibition": "-7.36% (inactive)"}, {"smiles": "O=C(c1ccno1)N1C[C@@H]2OCC(=O)N(c3ccccc3)[C@@H]2C1", "activity change, negative = inhibition": "-0.0457% [at 70.6 µM] (inactive)"}, {"smiles": "Cc1ccc(C2Cn3nnc(C(=O)N4CCN(C(=O)COc5cccc(C)c5)CC4)c3CO2)cc1", "note": "(stereo not given)", "activity change, negative = inhibition": "4.44% (inactive)"}, {"smiles": "COc1ccc2nc([C@H]3CCN(Cc4ccc(NC(C)=O)cc4)C3)[nH]c2c1", "activity change, negative = inhibition": "-1.71% [at 70.6 µM] (inactive)"}, {"smiles": "O=C(c1cc(F)ccc1Cl)N1CCN(c2cc(-c3ccc(F)cc3)[nH]n2)CC1", "Potency": "17.8 µM (active)"}, {"smiles": "CC1=NS(=O)(=O)N(C)C=C1C(=O)OCc1nc(-c2ccc(C)cc2)no1", "Potency": "10 µM (active)"}, {"smiles": "COc1ccc(C(=O)N2CCC3(CC2)OC(=O)N(CC2CC2)C3(C)c2cccnc2)cn1", "note": "(stereo not given)", "activity change, negative = inhibition": "-5.47% [at 70.6 µM] (inactive)"}, {"smiles": "Cc1noc(C)c1-c1cnc2[nH]cc(CC(=O)N3CCOCC3)c2c1", "Potency": "22.4 µM (active)"}, {"smiles": "Cc1cc(C)c(CNC(=O)c2nc(-c3cccc(CO)c3)cc3c2ccn3C)c(=O)[nH]1", "activity change, negative = inhibition": "5.49% [at 70.6 µM] (inactive)"}, {"smiles": "COc1ccc(CNC(=O)c2cccc3c2CCN3C(=O)c2ccc(F)cc2)cc1OC", "Potency": "8.91 µM (active)"}, {"smiles": "O=C(Nc1ccccc1)c1nc2c(o1)CCN(Cc1cccc(Cl)c1)CC2", "Potency": "11.2 µM (active)"}, {"smiles": "CC(=O)NC1(C)CCN(Cc2cnc(-c3ccc4c(ccn4C)c3)s2)CC1", "activity change, negative = inhibition": "-6.52% [at 70.6 µM] (inactive)"}, {"smiles": "O=c1c2c(n(Cc3ccccc3)n1-c1ccccc1)CN(Cc1ccn[nH]1)CC2", "activity change, negative = inhibition": "-0.367% [at 70.6 µM] (inactive)"}, {"smiles": "COc1ccc(C(=O)Nc2cccc(-c3nnc4n3CCCC4)c2)cc1", "activity change, negative = inhibition": "2.9% (inactive)"}, {"smiles": "Cn1cc(-c2cc(-c3cccnc3)c3cncn3c2)cn1", "activity change, negative = inhibition": "-2.47% [at 70.6 µM] (inactive)"}, {"smiles": "COc1ccc(C(=O)N[C@H]2C[C@@H](c3nc(-c4ccc(OC)cc4)no3)N(C)C2)cc1", "activity change, negative = inhibition": "-3.43% [at 70.6 µM] (inactive)"}, {"smiles": "COc1ccc(OCC2(C)COc3ccc(C(=O)NC4CCOCC4)cc3N2)cc1", "note": "(stereo not given)", "activity change, negative = inhibition": "-9.27% [at 70.6 µM] (inactive)"}, {"smiles": "O=C(Nc1ccc(F)cc1)c1ccc2ccnn2c1", "activity change, negative = inhibition": "-2.71% [at 70.6 µM] (inactive)"}, {"smiles": "COCCCNC(=O)c1ccc2c(c1)n(Cc1cccc(OC)c1)c(=O)c1ccnn12", "activity change, negative = inhibition": "-5.71% (inactive)"}, {"smiles": "O=C(NCCOc1ccccc1)c1nc2c(o1)CCN(CC1CCCCC1)CC2", "activity change, negative = inhibition": "-2.91% [at 70.6 µM] (inactive)"}, {"smiles": "CCOc1ccc(CC(=O)N2CCCC3(C2)Nc2cccnc2NC3=NC2CCCC2)cc1", "note": "(stereo not given)", "activity change, negative = inhibition": "-2.91% (inactive)"}, {"smiles": "CC(C)(C)c1csc(NC(=O)c2ccc3c(c2)OCCN(C2CCC2)C3)n1", "Potency": "31.6 µM (active)"}, {"smiles": "COc1ccc(C(=O)N2CCCC(n3cc(-c4nc(C5CC5)no4)nn3)C2)cc1", "note": "(stereo not given)", "activity change, negative = inhibition": "2.3% (inactive)"}, {"smiles": "O=C(c1nc2c(o1)CCN(Cc1ccccc1F)CC2)N1CCOCC1", "activity change, negative = inhibition": "-0.8% [at 70.6 µM] (inactive)"}, {"smiles": "COCC(=O)NC[C@H]1O[C@@H](CO)[C@@H](O)[C@H]1N1CCN(c2ccc(F)cc2)CC1", "activity change, negative = inhibition": "5.93% (inactive)"}, {"smiles": "Cc1c(Cl)c(C(=O)N2C[C@@H](CN3CCCN(C)CC3)[C@@H](CO)C2)nn1C", "activity change, negative = inhibition": "2.36% (inactive)"}, {"smiles": "COc1ccc(CC(=O)N2CCC(Cc3nc(-c4ccccc4)no3)CC2)cc1OC", "Potency": "10 µM (active)"}, {"smiles": "O=C(C1CCOCC1)N1CCOC[C@H](Oc2ccccc2)C1", "activity change, negative = inhibition": "6.7% [at 70.6 µM] (inactive)"}, {"smiles": "CC(C)CCNC(=O)CCN(CC(C)C)C(=O)c1ccoc1", "activity change, negative = inhibition": "-1.04% (inactive)"}, {"smiles": "O=C(Nc1cccnc1)c1ccc2c(c1)OCCN(c1ccccc1)C2", "activity change, negative = inhibition": "-21.2% [at 70.6 µM] (inactive)"}, {"smiles": "O=C(c1ccc(F)cc1F)N1CCN(c2cc(-c3ccc(Cl)cc3)[nH]n2)CC1", "Potency": "14.1 µM (active)"}, {"smiles": "COc1cccc(-c2noc(CC3CCN(C(=O)c4ccc(F)cc4)CC3)n2)c1", "Potency": "5.62 µM (active)"}, {"smiles": "COCC(=O)NC[C@H]1CCN(Cc2cn(C)c3ccccc23)C[C@H]1N(C)C", "activity change, negative = inhibition": "6.61% (inactive)"}, {"smiles": "O=C(c1ccc(Br)cc1)N1CCN(c2cc(-c3ccccc3)[nH]n2)CC1", "activity change, negative = inhibition": "-23.3% (inactive)"}, {"smiles": "CCOc1ccccc1C(=O)N1CCC(c2n[nH]c(=O)n2-c2ccc(C)cc2)CC1", "activity change, negative = inhibition": "-2.74% (inactive)"}, {"smiles": "COc1ccc(C2Cn3nnc(C(=O)N4CCN(C(=O)c5cccc(Cl)c5)CC4)c3CO2)cc1", "note": "(stereo not given)", "Potency": "7.08 µM (active)"}]}]}
